Source: ChEMBL document CHEMBL1961873, “Compounds: GSK PKIS; Assays: Nanosyn kinase panel” (2012)
Several values for one entry are separate records, joined by “and”; a condition that tells them apart may be missing. Equal values may be shown once.

Key:
[1] = target: Tyrosine-protein kinase Fyn (Homo sapiens) (UniProt P06241); settings: at 1 µM
[2] = target: Tyrosine-protein kinase HCK (Homo sapiens) (UniProt P08631); settings: at 0.1 µM
[3] = target: Tyrosine-protein kinase HCK (Homo sapiens) (UniProt P08631); settings: at 1 µM
[4] = target: Insulin-like growth factor 1 receptor (Homo sapiens) (UniProt P08069); settings: at 0.1 µM
[5] = target: Insulin-like growth factor 1 receptor (Homo sapiens) (UniProt P08069); settings: at 1 µM
[6] = target: Insulin receptor (Homo sapiens) (UniProt P06213); settings: at 0.1 µM
Insulin receptor (Homo sapiens), sequence (P06213 28-758 limits assumed): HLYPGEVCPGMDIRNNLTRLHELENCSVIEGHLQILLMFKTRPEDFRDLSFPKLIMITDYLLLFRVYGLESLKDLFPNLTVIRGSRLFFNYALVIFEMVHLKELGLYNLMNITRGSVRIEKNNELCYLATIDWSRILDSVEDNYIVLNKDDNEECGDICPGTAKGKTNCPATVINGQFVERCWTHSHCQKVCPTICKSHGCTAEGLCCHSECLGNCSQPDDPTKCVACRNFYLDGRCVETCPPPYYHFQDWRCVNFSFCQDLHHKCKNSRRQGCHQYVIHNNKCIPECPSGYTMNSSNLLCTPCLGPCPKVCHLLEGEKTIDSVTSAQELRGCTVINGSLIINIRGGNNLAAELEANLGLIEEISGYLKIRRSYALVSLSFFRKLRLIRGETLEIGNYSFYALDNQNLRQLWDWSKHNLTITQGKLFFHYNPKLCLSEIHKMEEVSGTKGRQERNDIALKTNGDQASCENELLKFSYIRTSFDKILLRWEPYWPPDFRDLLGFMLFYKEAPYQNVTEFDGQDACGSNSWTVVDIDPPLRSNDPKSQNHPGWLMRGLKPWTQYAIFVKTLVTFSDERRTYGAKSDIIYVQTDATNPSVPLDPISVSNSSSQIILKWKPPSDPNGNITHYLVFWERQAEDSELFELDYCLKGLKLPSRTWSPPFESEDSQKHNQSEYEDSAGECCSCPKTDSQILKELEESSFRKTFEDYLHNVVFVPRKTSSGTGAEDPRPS
Insulin receptor (Homo sapiens), sequence (P06213 763-1382 limits assumed): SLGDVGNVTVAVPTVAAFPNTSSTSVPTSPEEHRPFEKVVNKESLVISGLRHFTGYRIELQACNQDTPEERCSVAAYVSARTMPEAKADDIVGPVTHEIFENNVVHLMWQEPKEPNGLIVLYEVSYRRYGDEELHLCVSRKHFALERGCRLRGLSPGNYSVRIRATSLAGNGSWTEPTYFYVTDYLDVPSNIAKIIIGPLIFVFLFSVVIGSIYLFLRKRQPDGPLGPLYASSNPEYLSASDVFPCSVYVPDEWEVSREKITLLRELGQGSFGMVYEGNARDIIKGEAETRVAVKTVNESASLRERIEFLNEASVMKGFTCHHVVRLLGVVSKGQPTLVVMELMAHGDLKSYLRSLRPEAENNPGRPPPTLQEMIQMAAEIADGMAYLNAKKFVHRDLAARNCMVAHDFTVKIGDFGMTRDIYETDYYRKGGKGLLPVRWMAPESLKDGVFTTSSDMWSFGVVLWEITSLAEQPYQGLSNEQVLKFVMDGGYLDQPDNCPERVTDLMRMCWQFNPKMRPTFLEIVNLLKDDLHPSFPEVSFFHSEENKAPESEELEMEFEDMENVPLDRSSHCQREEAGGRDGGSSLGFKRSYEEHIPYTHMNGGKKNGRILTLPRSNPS

[7] = target: Insulin receptor (Homo sapiens) (UniProt P06213); settings: at 1 µM
[8] = target: Insulin receptor-related protein (Homo sapiens) (UniProt P14616); settings: at 0.1 µM
Insulin receptor-related protein (Homo sapiens), sequence (P14616 27-742 limits assumed): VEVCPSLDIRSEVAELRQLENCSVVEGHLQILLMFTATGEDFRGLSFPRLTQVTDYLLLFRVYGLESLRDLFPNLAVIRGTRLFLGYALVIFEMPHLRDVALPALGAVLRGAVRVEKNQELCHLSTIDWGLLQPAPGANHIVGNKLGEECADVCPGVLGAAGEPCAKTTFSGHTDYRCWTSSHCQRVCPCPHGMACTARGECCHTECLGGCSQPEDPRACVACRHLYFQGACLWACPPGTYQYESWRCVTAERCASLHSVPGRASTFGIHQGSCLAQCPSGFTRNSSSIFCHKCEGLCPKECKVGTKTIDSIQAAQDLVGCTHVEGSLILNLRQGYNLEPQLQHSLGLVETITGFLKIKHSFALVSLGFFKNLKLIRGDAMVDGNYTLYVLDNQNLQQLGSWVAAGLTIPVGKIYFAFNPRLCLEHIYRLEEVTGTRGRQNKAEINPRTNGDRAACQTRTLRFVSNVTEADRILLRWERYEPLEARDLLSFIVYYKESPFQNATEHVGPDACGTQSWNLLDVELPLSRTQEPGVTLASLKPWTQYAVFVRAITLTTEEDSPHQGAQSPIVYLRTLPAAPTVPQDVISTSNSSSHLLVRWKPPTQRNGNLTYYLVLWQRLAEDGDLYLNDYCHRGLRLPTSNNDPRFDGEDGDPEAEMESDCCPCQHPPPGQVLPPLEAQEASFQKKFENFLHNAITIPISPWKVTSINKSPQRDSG
Insulin receptor-related protein (Homo sapiens), sequence (P14616 747-1297 limits assumed): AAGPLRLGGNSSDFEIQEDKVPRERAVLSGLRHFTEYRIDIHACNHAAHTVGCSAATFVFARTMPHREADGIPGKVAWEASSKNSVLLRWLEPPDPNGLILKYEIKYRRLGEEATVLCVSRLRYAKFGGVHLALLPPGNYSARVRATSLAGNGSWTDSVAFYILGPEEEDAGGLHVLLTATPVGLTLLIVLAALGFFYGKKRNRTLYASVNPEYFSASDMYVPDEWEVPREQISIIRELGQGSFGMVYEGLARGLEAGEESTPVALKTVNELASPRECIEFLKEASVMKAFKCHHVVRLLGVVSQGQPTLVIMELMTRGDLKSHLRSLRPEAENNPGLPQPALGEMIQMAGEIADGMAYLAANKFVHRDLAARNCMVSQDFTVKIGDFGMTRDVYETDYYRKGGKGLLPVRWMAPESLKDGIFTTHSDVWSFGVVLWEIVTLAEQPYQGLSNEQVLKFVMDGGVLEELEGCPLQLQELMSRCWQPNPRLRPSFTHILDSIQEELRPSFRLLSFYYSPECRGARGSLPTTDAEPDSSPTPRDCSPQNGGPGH

[9] = target: Insulin receptor-related protein (Homo sapiens) (UniProt P14616); settings: at 1 µM
[10] = target: T1, Tyrosine-protein kinase ITK/TSK (Homo sapiens) (UniProt Q08881); settings: at 0.1 µM
T1 sequence (whole entry): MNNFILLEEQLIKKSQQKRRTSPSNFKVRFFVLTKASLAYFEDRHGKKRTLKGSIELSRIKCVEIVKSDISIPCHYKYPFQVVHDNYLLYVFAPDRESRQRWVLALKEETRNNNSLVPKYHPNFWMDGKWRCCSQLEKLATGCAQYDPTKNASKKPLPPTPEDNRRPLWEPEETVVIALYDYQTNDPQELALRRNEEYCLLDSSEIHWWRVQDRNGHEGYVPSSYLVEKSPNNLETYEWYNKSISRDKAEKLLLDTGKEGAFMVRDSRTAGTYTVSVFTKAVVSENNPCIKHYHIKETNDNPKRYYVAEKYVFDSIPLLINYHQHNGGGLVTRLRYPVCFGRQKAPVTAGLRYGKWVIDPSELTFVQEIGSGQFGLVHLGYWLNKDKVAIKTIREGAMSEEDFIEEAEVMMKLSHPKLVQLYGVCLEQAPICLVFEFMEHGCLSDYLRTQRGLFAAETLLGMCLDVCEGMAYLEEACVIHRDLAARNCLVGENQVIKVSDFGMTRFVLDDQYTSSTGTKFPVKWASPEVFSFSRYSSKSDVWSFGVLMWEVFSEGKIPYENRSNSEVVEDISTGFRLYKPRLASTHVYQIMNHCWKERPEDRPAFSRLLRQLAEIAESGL

[11] = target: T1, Tyrosine-protein kinase ITK/TSK (Homo sapiens); settings: at 1 µM
[12] = target: Tyrosine-protein kinase JAK1 (Homo sapiens) (UniProt P23458); settings: at 0.1 µM
[13] = target: Tyrosine-protein kinase JAK1 (Homo sapiens) (UniProt P23458); settings: at 1 µM
[14] = target: Tyrosine-protein kinase JAK2 (Homo sapiens) (UniProt O60674); settings: at 0.1 µM
Tyrosine-protein kinase JAK2 (Homo sapiens), sequence (O60674 whole entry): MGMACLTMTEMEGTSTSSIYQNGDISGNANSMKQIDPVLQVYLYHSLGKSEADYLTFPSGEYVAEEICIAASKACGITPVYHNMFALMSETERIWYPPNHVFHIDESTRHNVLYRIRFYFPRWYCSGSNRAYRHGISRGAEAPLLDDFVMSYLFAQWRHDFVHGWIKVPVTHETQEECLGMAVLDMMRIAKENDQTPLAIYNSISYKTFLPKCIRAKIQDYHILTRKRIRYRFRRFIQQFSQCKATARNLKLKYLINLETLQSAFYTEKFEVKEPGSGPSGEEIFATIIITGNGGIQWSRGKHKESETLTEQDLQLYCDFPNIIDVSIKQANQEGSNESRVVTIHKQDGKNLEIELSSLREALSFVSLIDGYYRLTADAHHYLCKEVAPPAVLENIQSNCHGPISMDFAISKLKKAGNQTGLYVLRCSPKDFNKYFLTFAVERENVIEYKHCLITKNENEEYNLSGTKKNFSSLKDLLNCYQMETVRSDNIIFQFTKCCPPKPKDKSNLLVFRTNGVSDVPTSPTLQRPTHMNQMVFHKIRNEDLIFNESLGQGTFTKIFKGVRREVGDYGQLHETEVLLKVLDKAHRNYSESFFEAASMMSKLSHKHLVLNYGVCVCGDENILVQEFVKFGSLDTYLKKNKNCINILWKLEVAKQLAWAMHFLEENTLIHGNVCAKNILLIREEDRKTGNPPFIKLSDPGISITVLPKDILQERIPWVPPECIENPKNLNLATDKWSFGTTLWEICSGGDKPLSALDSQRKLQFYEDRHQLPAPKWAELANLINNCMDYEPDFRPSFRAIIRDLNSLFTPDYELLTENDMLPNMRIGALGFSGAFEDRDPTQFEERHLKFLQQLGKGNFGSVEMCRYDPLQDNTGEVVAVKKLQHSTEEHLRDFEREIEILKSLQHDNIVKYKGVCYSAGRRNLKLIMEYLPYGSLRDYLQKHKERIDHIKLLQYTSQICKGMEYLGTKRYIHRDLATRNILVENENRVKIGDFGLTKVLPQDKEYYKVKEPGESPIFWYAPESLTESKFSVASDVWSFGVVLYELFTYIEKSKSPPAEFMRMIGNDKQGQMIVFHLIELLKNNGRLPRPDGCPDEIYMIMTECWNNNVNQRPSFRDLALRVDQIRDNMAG

[15] = target: Tyrosine-protein kinase JAK2 (Homo sapiens) (UniProt O60674); settings: at 1 µM
[16] = target: T2, Tyrosine-protein kinase JAK3 (Homo sapiens) (UniProt P52333); settings: at 0.1 µM
T2 sequence (whole entry): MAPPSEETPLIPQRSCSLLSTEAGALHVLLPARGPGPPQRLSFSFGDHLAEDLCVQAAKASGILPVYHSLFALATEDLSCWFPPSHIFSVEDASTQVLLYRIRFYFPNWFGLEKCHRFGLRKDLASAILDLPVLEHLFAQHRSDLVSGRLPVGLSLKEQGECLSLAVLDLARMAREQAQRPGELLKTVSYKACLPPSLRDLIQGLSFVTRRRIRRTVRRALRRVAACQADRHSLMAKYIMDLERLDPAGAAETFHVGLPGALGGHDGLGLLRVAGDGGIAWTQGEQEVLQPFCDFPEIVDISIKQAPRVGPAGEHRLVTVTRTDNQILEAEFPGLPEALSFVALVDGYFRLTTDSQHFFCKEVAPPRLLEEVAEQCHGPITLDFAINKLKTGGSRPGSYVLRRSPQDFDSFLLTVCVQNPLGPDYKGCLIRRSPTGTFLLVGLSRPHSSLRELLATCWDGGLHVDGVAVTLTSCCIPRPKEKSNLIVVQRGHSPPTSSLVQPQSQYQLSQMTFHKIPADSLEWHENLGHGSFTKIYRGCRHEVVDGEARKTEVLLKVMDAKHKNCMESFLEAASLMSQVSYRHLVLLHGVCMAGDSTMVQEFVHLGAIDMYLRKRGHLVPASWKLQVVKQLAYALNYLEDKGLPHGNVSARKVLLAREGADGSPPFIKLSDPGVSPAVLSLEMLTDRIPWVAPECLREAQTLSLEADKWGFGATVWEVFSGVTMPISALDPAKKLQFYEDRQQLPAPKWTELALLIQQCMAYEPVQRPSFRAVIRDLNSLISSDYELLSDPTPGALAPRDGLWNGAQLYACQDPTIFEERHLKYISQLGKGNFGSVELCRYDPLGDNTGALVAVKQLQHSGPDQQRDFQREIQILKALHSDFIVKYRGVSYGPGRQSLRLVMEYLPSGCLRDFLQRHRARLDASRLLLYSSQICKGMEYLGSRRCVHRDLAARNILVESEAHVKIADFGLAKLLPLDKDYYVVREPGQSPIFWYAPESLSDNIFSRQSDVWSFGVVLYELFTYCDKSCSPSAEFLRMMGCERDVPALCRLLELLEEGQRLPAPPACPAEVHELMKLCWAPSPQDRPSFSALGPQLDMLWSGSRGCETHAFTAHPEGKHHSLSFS

[17] = target: T2, Tyrosine-protein kinase JAK3 (Homo sapiens); settings: at 1 µM
[18] = target: Vascular endothelial growth factor receptor 2 (Homo sapiens) (UniProt P35968); settings: at 0.1 µM
[19] = target: Vascular endothelial growth factor receptor 2 (Homo sapiens) (UniProt P35968); settings: at 1 µM
[20] = target: Mast/stem cell growth factor receptor Kit (Homo sapiens) (UniProt P10721); settings: at 0.1 µM;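 also: values are mean inhibition of KIT, from the GSK PKIS dataset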
Mast/stem cell growth factor receptor Kit (Homo sapiens), sequence (P10721 whole entry): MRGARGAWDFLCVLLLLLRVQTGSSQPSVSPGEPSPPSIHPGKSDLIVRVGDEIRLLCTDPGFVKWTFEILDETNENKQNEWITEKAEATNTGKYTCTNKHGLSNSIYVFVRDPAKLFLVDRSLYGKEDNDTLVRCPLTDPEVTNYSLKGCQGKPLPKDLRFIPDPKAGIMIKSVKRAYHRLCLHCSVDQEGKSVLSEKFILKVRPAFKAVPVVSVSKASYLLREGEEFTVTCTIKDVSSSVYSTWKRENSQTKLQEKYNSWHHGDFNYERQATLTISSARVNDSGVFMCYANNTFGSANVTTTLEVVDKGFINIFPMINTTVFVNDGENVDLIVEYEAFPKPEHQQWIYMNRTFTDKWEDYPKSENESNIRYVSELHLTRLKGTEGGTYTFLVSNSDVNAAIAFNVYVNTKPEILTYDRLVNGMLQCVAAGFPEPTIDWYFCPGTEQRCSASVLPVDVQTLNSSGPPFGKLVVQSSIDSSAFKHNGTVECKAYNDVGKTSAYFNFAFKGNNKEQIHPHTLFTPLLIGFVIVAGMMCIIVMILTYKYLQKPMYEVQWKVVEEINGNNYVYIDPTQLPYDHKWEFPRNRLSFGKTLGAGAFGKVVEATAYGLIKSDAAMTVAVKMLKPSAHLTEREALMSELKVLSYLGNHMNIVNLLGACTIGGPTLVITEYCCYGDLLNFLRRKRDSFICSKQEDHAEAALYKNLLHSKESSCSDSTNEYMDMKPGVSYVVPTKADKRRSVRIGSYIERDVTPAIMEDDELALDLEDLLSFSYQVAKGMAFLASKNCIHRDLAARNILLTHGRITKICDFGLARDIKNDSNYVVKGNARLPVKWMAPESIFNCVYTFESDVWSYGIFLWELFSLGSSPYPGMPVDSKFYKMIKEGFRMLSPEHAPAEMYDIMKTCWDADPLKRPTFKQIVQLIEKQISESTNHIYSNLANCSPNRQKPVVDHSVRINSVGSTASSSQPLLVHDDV

Compound	inhibition [1]	inhibition [2]	inhibition [3]	inhibition [4]	inhibition [5]	inhibition [6]	inhibition [7]	inhibition [8]	inhibition [9]	inhibition [10]	inhibition [11]	inhibition [12]	inhibition [13]	inhibition [14]	inhibition [15]	inhibition [16]	inhibition [17]	inhibition [18]	inhibition [19]	inhibition [20]
CC1(C)CC(n2cnc(-c3ccc(F)cc3)c2-c2ccnc(N)n2)CC(C)(C)N1	2.65%	2.18%	3.22%	1.3%	3.3%	4.97%	4.07%	-0.08%	-1.13%	0.29%	0.97%	-2.83%	1.68%	0.57%	-0.41%	-0.01%	-0.6%	-0.9%	5.32%	-0.71%
N#Cc1cccc(Nc2ncc(-c3ccccc3)o2)c1	10.8%	0.69%	7.33%	0.34%	0.27%	1.81%	4.42%	0.61%	-0.06%	1.16%	2.42%	0.52%	10.7%	0.78%	0.35%	-1.06%	-0.94%	3.11%	11%	19.9%
COc1cc(N2CCN(C(C)C)CC2)ccc1Nc1nc(Nc2cccc(F)c2C(=O)O)c2cc[nH]c2n1	0.99%	4.6%	9.23%	65.7%	89.8%	82.6%	95.5%	22.1%	82.3%	1.35%	5.92%	4.17%	8.87%	6.66%	2.37%	-1.39%	0.51%	4.67%	6.45%	2.86%
COc1cc(N2CCN(C(C)C)CC2)ccc1Nc1nc(Nc2cccc3ncccc23)c2cc[nH]c2n1	2.23%	0.79%	1.71%	12%	60.5%	22.6%	82.1%	-1.05%	14.8%	-0.09%	2.05%	-1.68%	-0.17%	-0.12%	0.72%	1.35%	1.57%	1.96%	3.64%	-0.77%
COC(=O)Nc1nc2cc(Oc3ccc(NC(=O)Nc4ccccc4)cc3)ccc2[nH]1	4.68%	2.26%	4.53%	0.4%	-0.2%	3.75%	6.99%	0.98%	1.1%	-0.1%	1.86%	3.81%	9.99%	0.07%	1.12%	-1.68%	-0.28%	4.55%	7.27%	29.2%
CS(=O)(=O)Nc1ccc(-c2cc(-c3ccccc3)cc(C(N)=O)c2N)cc1	-0.83%	2.58%	4.51%	15.8%	8.99%	4.43%	3.29%	-1.45%	0.85%	0.8%	0.76%	0.16%	2.62%	0.9%	3.86%	-0.01%	0.58%	1.74%	4.53%	3.8%
COc1ccc(Nc2ncc(-c3ccccc3)o2)cc1OC	26.1%	5.41%	30.2%	0.16%	2.03%	1.73%	1.42%	-0.23%	-0.92%	1.19%	3.7%	0.7%	7.81%	1.09%	3.43%	0.88%	10.7%	10.6%	44.2%	79.1%
FC(F)(F)CNc1nccc(-c2cnn3ncccc23)n1	0.37%	2.76%	2.72%	1.46%	1.63%	0.86%	1.21%	-0.18%	1.1%	-0.07%	1%	1.9%	2.18%	1.39%	-0.82%	-1.54%	-1.63%	2.14%	4.88%	2.28%
O=C(O[C@H]1CN[C@H](C#Cc2cc3ncnc(Nc4ccc5c(cnn5Cc5ccccc5)c4)c3s2)C1)N1CCOCC1	8.19%	-0.73%	3.3%	-2.85%	-0.43%	2.89%	1.79%	-1.64%	-2.28%	-1.11%	-0.49%	0.1%	3.26%	-0.37%	-1.59%	-0.78%	1.24%	-0.01%	8.91%	-3.59%
CN1CCC(C(=O)Nc2n[nH]c3nc(-c4ccc(O)cc4)c(Br)cc23)CC1	2.18% and 4.52%	3.06% and 2.78%	6.08% and 4.64%	-4.96% and 3.55%	-5.49% and 3.41%	5.36% and 4.34%	4.73% and 6.55%	2.54% and -0.17%	2.5% and 1.64%	-2.09% and 0.57%	-1.94% and 1.71%	2.37% and 1.02%	19.7% and 3.43%	1.01% and -0.3%	1.49% and 1.42%	-3.69% and -1.35%	-2.24% and 0.59%	7.52% and 6.12%	24.5% and 23.2%	3.81% and 2.92%
CS(=O)(=O)Nc1ccc(-c2ccc3c(NC(=O)C4CC4)n[nH]c3c2)cc1	2.5%	5.35%	8.62%	7.15%	5.41%	4.13%	5.66%	3.14%	2.41%	1.56%	4.27%	2.35%	-1.13%	1.06%	2.88%	-0.85%	1.11%	4.26%	9.88%	1.72%
COc1cc(Nc2ncc(-c3ccccc3)o2)cc(OC)c1	26.5%	8.41%	19.9%	-0.03%	4.18%	1.03%	5.64%	2.92%	2.43%	-0.12%	3.63%	-0.99%	5.5%	2.04%	1.78%	-3.48%	-1.92%	6.74%	19.3%	78.5%
